Out of some 5,500 compounds screened, about 2,000 (36%) were called active. Inconclusive results (about 18%) are left out. Cut-off read from the data, not from the text of the source: active = normalized growth mostly below about 0.91 (no sharp cut-off); inconclusive = no clear call, values can overlap the other calls; inactive = mostly above about 0.92. The list shows a part of the results.
Test: chemical genetic growth profiling, strain panel (AID 1159580);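 note: tested at 20 µM; growth read once vehicle control cultures reached saturation at 30 °C; 1 = growth at the plate median or of vehicle wells; lower values mean less growth of the strain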
Details: growth OD

Measured: normalized growth

Nc1nc(/C(=C/CC(=O)O)C(=O)N[C@@H]2C(=O)N3C(C(=O)O)=CCS[C@H]23)cs1
inactive: S. cerevisiae deletion strains, locus YJR075W, strain HOC1, active compounds read low 1.01 | S. cerevisiae deletion strains, locus YKL009W, strain mrt4, active compounds read low 0.986 | S. cerevisiae deletion strains, locus YKL068W, active compounds read low 0.997 | S. cerevisiae deletion strains, locus YKL085W, strain MDH1 (second series), active compounds read low 0.987 | S. cerevisiae deletion strains, locus YKL085W, strain MDH1, active compounds read low 0.987 | S. cerevisiae deletion strains, locus YKL160W, strain elf1, active compounds read low 0.993 | S. cerevisiae deletion strains, locus YKL190W, strain CNB1, active compounds read low 1.01 | S. cerevisiae deletion strains, locus YKR001C, strain vps1, active compounds read low 0.981 | S. cerevisiae deletion strains, locus YKR026C, strain gcn3, active compounds read low 1 | S. cerevisiae deletion strains, locus YKR091W, strain srl3, active compounds read low 1.01 | S. cerevisiae deletion strains, locus YLL001W, strain dnm1, active compounds read low 1.01 | S. cerevisiae deletion strains, locus YLL026W, active compounds read low 1.01 | S. cerevisiae deletion strains, locus YLL041C, strain sdh2, active compounds read low 1.01 | S. cerevisiae deletion strains, locus YLR027C, strain aat2, active compounds read low 1.01 | S. cerevisiae deletion strains, locus YLR039C, strain RIC1, active compounds read low 1.03 | S. cerevisiae deletion strains, locus YLR058C, strain SHM2, active compounds read low 0.996 | S. cerevisiae deletion strains, locus YLR102C, strain apc9, active compounds read low 0.996 | S. cerevisiae deletion strains, locus YLR113W, strain HOG1, active compounds read low 0.998 | S. cerevisiae deletion strains, locus YLR221C, strain rsa3, active compounds read low 1.01 | S. cerevisiae deletion strains, locus YLR258W, strain gsy2, active compounds read low 0.999 | S. cerevisiae deletion strains, locus YLR262C, strain YPT6 (second series), active compounds read low 1.03 | S. cerevisiae deletion strains, locus YLR262C, strain YPT6, active compounds read low 1.02 | S. cerevisiae deletion strains, locus YLR268W, strain sec22, active compounds read low 0.987 | S. cerevisiae deletion strains, locus YLR320W, strain mms22, active compounds read low 1.01 | S. cerevisiae deletion strains, locus YLR330W, strain CHS5, active compounds read low 0.99 | S. cerevisiae deletion strains, locus YLR342W, strain FKS1 (second series), active compounds read low 1 | S. cerevisiae deletion strains, locus YLR342W, strain FKS1, active compounds read low 1.01 | S. cerevisiae deletion strains, locus YLR357W, strain rsc2, active compounds read low 1.01 | S. cerevisiae deletion strains, locus YLR370C, strain arc18, active compounds read low 1 | S. cerevisiae deletion strains, locus YLR371W, strain rom2, active compounds read low 0.995 | S. cerevisiae deletion strains, locus YLR384C, strain iki3, active compounds read low 0.997 | S. cerevisiae deletion strains, locus YLR418C, strain cdc73, active compounds read low 1 | S. cerevisiae deletion strains, locus YML016C, strain PPZ1, active compounds read low 0.984 | S. cerevisiae deletion strains, locus YML032C, strain rad52, active compounds read low 0.997 | S. cerevisiae deletion strains, locus YML120C, strain ndi1, active compounds read low 1 | S. cerevisiae deletion strains, locus YML124C, strain tub3, active compounds read low 0.982 | S. cerevisiae deletion strains, locus YMR058W, strain fet3, active compounds read low 0.998 | S. cerevisiae deletion strains, locus YMR078C, strain ctf18, active compounds read low 0.991 | S. cerevisiae deletion strains, locus YMR125W, strain sto1, active compounds read low 1.01 | S. cerevisiae deletion strains, locus YMR129W, active compounds read low 1.01 | S. cerevisiae deletion strains, locus YMR205C, strain PFK2, active compounds read low 1.01 | S. cerevisiae deletion strains, locus YMR223W, strain ubp8, active compounds read low 1 | S. cerevisiae deletion strains, locus YMR231W, strain pep5, active compounds read low 1.01 | S. cerevisiae deletion strains, locus YMR263W, strain SAP30, active compounds read low 1.01 | S. cerevisiae deletion strains, locus YMR307W, strain GAS1, active compounds read low 0.996 | S. cerevisiae deletion strains, locus YNL067W, strain RPL9B, active compounds read low 1.03 | S. cerevisiae deletion strains, locus YNL071W, strain lat1, active compounds read low 1 | S. cerevisiae deletion strains, locus YNL128W, strain TEP1, active compounds read low 1.01 | S. cerevisiae deletion strains, locus YNL153C, strain GIM3, active compounds read low 0.995 | S. cerevisiae deletion strains, locus YNL183C, strain NPR1, active compounds read low 0.961 | S. cerevisiae deletion strains, locus YNL209W, strain ssb2, active compounds read low 0.994 | S. cerevisiae deletion strains, locus YNL233W, strain BNI4, active compounds read low 0.993 | S. cerevisiae deletion strains, locus YNL248C, strain rpa49, active compounds read low 1.01 | S. cerevisiae deletion strains, locus YNL250W, strain rad50, active compounds read low 0.987 | S. cerevisiae deletion strains, locus YNL271C, strain bni1, active compounds read low 0.987 | S. cerevisiae deletion strains, locus YNL298W, strain CLA4, active compounds read low 0.984 | S. cerevisiae deletion strains, locus YNL307C, strain MCK1, active compounds read low 0.998 | S. cerevisiae deletion strains, locus YNL322C, strain KRE1 (second series), active compounds read low 1.01 | S. cerevisiae deletion strains, locus YNL322C, strain KRE1, active compounds read low 0.994 | S. cerevisiae deletion strains, locus YNR049C, strain mso1, active compounds read low 1 | S. cerevisiae deletion strains, locus YNR052C, strain pop2, active compounds read low 0.983 | S. cerevisiae deletion strains, locus YOL006C, strain TOP1, active compounds read low 1.02 | S. cerevisiae deletion strains, locus YOL012C, strain htz1 2.11 | S. cerevisiae deletion strains, locus YOL147C, strain pex11, active compounds read low 0.997 | S. cerevisiae deletion strains, locus YOR001W, strain rrp6, active compounds read low 1.01 | S. cerevisiae deletion strains, locus YOR061W, strain CKA2, active compounds read low 0.984 | S. cerevisiae deletion strains, locus YOR069W, strain VPS5, active compounds read low 0.993 | S. cerevisiae deletion strains, locus YOR070C, strain gyp1, active compounds read low 1 | S. cerevisiae deletion strains, locus YOR080W, strain dia2, active compounds read low 1.01 | S. cerevisiae deletion strains, locus YOR083W, strain WHI5, active compounds read low 1.01 | S. cerevisiae deletion strains, locus YOR106W, strain vam3, active compounds read low 1.02 | S. cerevisiae deletion strains, locus YOR136W, strain idh2, active compounds read low 0.983 | S. cerevisiae deletion strains, locus YOR144C, strain elg1, active compounds read low 0.988 | S. cerevisiae deletion strains, locus YOR184W, strain ser1, active compounds read low 0.999 | S. cerevisiae deletion strains, locus YOR231W, strain MKK1, active compounds read low 0.986 | S. cerevisiae deletion strains, locus YOR265W, strain rbl2, active compounds read low 1.01 | S. cerevisiae deletion strains, locus YOR270C, strain vph1, active compounds read low 1.06 | S. cerevisiae deletion strains, locus YOR290C, strain snf2, active compounds read low 0.995 | S. cerevisiae deletion strains, locus YOR316C, strain cot1, active compounds read low 0.992 | S. cerevisiae deletion strains, locus YPL051W, strain arl3, active compounds read low 1 | S. cerevisiae deletion strains, locus YPL055C, strain LGE1, active compounds read low 1.01 | S. cerevisiae deletion strains, locus YPL078C, strain atp4, active compounds read low 1 | S. cerevisiae deletion strains, locus YPL106C, strain sse1, active compounds read low 1.01 | S. cerevisiae deletion strains, locus YPL240C, strain hsp82, active compounds read low 1.01 | S. cerevisiae deletion strains, locus YPL241C, strain CIN2, active compounds read low 0.993 | S. cerevisiae deletion strains, locus YPL256C, strain CLN2, active compounds read low 0.961 | S. cerevisiae deletion strains, locus YPR119W, strain clb2, active compounds read low 0.997 | S. cerevisiae deletion strains, locus YPR141C, strain kar3, active compounds read low 0.99 | S. cerevisiae deletion strains, locus YPR163C, strain tif3, active compounds read low 0.982 | S. cerevisiae deletion strains, locus YPR167C, strain met16, active compounds read low 0.991 | S. cerevisiae deletion strains, strain wtn01, active compounds read low 0.985 | S. cerevisiae strains, strain wild type, active compounds read low 1.01

Reference: PubChem BioAssay AID1159580 (chemical genetic matrix, 2015)
